LANA DNA inh: inhibitors of KSHV LANA C-terminal domain DNA binding. MBP-C-LANA/FAM-LBS DNA binding, fluorescence polarization. 0.078% of 340,000 active. inhibition, % at 9 µM;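 active = highest replicate inhibition at or above 60% at 9 µM, even if other replicates fall short; inactive = all replicates below 60% inhibition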;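 also: 0% = neutral control wells and 100% = 4 µM acridine orange control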
E coli Lon inh: inhibits E. coli Lon protease | inhibition, % at 7.94 µM | 0.42% of 360,000 active | purified E. coli Lon protease, fluorescence polarization | AID 602123 | P0A9M0; in the data active = inhibition above about 13%, passing the limit was not always enough;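 also: 0% = enzyme with probe and DMSO and 100% = no enzyme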
RTF Ca sens inh: cardiac RTF calcium desensitization | P19429+P45379 | IANBD-labeled cardiac RTF, Ca2+ fluorescence | inhibition, % at 7.15 µM | 0.12% of 340,000 active | AID 493244;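 active = inhibition above the mean inhibition of all tested compounds plus 3 SD, cut at about 17% in these data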;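 also: assay run at fixed EC70 calcium of 1.6 mM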
EBV gp42 block: inhibitors of Epstein-Barr virus glycoprotein 42; Q1HVG2; Fluorescence polarization binding assay, mP read-out; inhibition, % (tested at 21.74 µM); 0.42% of 220,000 active; AID 1085; in the data active = inhibition above about 50%
Target sequence (Q1HVG2 whole entry, looked up): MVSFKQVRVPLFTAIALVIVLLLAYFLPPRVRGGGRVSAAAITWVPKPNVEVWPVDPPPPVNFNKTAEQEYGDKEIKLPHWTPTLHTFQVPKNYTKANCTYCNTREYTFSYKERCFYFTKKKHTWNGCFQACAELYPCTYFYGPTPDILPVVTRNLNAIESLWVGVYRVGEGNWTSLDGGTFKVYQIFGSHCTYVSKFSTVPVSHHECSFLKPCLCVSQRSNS
cardiac RTF act: increases calcium sensitivity of human cardiac regulated thin filaments | activation, % at 7.2 µM | 0.24% of 340,000 active | AID 493008 | IANBD-labeled TnC RTF fluorescence at EC20 calcium; 0% EC20 calcium, 100% full calcium | P19429+P45379;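 active = activation above the mean over all tested compounds plus 3 SD, cut at about 30% in these data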;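 also: rise in fluorescence read as greater calcium sensitivity of cardiac thin filaments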
Keap1 Nrf2 FP: Keap1-Nrf2 (human) interaction inhibition; Q14145; Keap1 Kelch-Nrf2 peptide fluorescence polarization, 1536-well; inhibition, % at 9.4 µM; 0.15% of 340,000 active; AID 504523; in the data active = inhibition above about 12%;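 also: human Keap1 Kelch domain with fluorescein labeled Nrf2 9mer peptide probe; 0% = neutral control wells and 100% = peptide positive control; higher means more block of Keap1 binding to Nrf2 peptide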
* = called active by the depositor; i = inactive; . = not tested or not shown; + = active, no number. Only some compounds are listed: those with a hit (about 0.98% of all), similar ones and a draw of the others.

SMILES	LANA DNA inh	E coli Lon inh	RTF Ca sens inh	EBV gp42 block	cardiac RTF act	Keap1 Nrf2 FP
Cc1nc2nc(-c3cccs3)cn2nc1C	4	12	-9	68*	9	-5
CCC(c1ccccc1)c1noc(CCN(CC)CC)n1 (configuration not stated)	.	-13	.	.	.	.
Cc1ccc(CNC(=O)c2ccc(-n3cccc3)cc2)cc1	3	-10	0	51*	-8	-2
COc1ccc(NS(=O)(=O)c2cccc(C(=O)N(C)Cc3ccc(SC)cc3)c2)cc1	1	-2	-6	.	-6	-7
CCN(CC(=O)Nc1ccc(NC(C)=O)cc1)C(=O)c1ccc(C(=O)c2ccccc2)cc1	-2	3	-9	.	-4	-3
CCOc1ccc2nc3cc(NCc4ccc(OC)cc4)ccc3c(N)c2c1	2	-25	-81	.	76*	-1
Nc1cc(S(=O)(=O)O)cc([N+](=O)[O-])c1O	81*	-3	-7	-5	-5	-3
CCCN1C(=O)S/C(=C/c2ccc(N3CCOCC3)o2)C1=O	-15	i	-202	-269	189*	-142
COc1ccc2cnnc(SCC(=O)Nc3ccccc3)c2c1OC	1	-2	-2	-22	2	-3
O=C(Nc1ccccc1)c1sc(N2CCOCC2)nc1-c1ccccc1	0	-12	-9	-3	9	1
O=C(Nc1ccn(CCCN2CCN(Cc3ccc(F)cc3)CC2)c(=O)n1)OCc1ccccc1	.	-7	.	.	.	.
C[C@H](CO)N1C[C@H](C)[C@@H](CN(C)S(=O)(=O)c2cn(C)cn2)Oc2c(NS(=O)(=O)c3ccc(F)cc3)cccc2C1=O	1	-9	-14	.	-2	-3
CNC(=S)NN(c1ccccc1)c1ccccc1	1	-2	3	84*	1	-9
CCCCN1C(=O)/C(=C/C=C2\SCCN2C)SC1=S	-14	i	-205	-273	115*	-186
Nc1ccc(-c2nc3ccc(C(=O)O)cc3s2)cc1	51	-6	-13	99*	3	-5
CC(=O)c1cccc(NCC(=O)N2CCN(S(=O)(=O)c3ccccc3)CC2)c1	-1	-1	-10	.	-2	1
Cc1ccc(C2C(C#N)=C(N)SC(N)=C2C#N)c(C)c1	-4	-421	-124	-45	81*	-24
CCCOc1cc(N(CC)CC)ccc1/C=C(/C#N)c1nc2ccc(C)cc2[nH]1	0	i	-189	92*	61*	-6
CC(=O)c1ccc(N2C(=O)C3C(C2=O)C(C(=O)c2ccc(Cl)cc2)N2CCCC32)cc1 (configuration not stated)	.	.	.	89*	.	.
O=C(C1CCCCC1)N1C[C@@H](O)[C@H](n2cc(-c3ccc(F)cc3)nn2)C[C@@H]1c1ccccc1	.	-4	.	.	.	.
CN1C[C@@H]2[C@@H]3C(=O)N(C)C(=O)[C@@H]3[C@](C)(C1=O)N2C(=O)c1ccc(Cl)c(Cl)c1	-1	4	8	.	0	-4
COc1ccc(/C=C2\SC(=S)N(CCCC(=O)Nc3ccccn3)C2=O)cc1OC	0	-39	-18	76*	18	-3
CCOC(=O)/C(=C/C=C1\Sc2cc(OCC)c(OCC)cc2N1CC)C(C)=O	-92	i	i	-295	534*	-460
CCN(CC)c1ccc2cc(C(=O)Nc3ccccn3)c(=O)oc2c1	9	-120	-32	25	53*	1
CCCCN1CC(COCc2ccccc2)Oc2cccc(Oc3ccc(C)cc3)c2S1(=O)=O (configuration not stated)	0	-8	2	.	-6	-1
SMILES	LANA DNA inh	E coli Lon inh	RTF Ca sens inh	EBV gp42 block	cardiac RTF act	Keap1 Nrf2 FP
Cc1ccc(CN2CC[C@H]3C=CCc4cccc(c43)C2)cc1	0	-4	-1	.	2	-5
COc1cccc(/C=N/NC(=O)CCn2c3ccccc3c3ccccc32)c1	-1	3	-7	13	-1	-4
O=C(CN1C(=O)/C(=C/c2ccco2)SC1=S)Nc1ccc(C(=O)O)c(O)c1	108*	-52	7	.	-8	-9
CC1=C(C#N)C(=O)NC(=O)/C1=C\c1ccc(-c2ccc(C)cc2[N+](=O)[O-])o1	6	0	-3	21	-2	-2
COc1ccc(CN2CCN(C(=O)Cn3nc(C(=O)O)c4ccccc4c3=O)CC2)cc1F	-1	-14	-18	.	-5	-3
O=[N+]([O-])c1cccc(-c2cn3nc(-c4ccccc4)c(-c4ccccc4)nc3n2)c1	1	5	-4	72*	11	-1
CCc1ccc(CCC(=O)Nc2ccc(Cl)cc2)o1	-1	3	0	.	-8	-2
C=CCn1c(O)c(N=NC(=O)CNC(=O)/C=C/c2ccco2)c2ccccc21	-1	-10	-13	62*	-7	1
COc1ccccc1C(=O)NC(CCSC)C(=O)NCc1ccccn1 (configuration not stated)	1	10	-11	.	3	-5
CN(CCC#N)C(=O)COC(=O)c1c2c(nc3ccccc13)/C(=C/c1ccco1)CC2	1	-11	7	95*	-14	1
COc1cc(/C=C2\SC(=O)N(Cc3ccc(F)cc3)C2=O)cc([N+](=O)[O-])c1O	-2	0	-8	58*	9	-3
Cc1ccc(NC2CCCN(C(=O)c3cc(C(C)C)nn3C)C2)cc1C (configuration not stated)	.	8	.	.	.	.
CCN(CC)c1ccc2c(-c3ccc(S(=O)(=O)O)cc3S(=O)(=O)[O-])c3ccc(=[N+](CC)CC)cc-3oc2c1	121*	+	-336	.	248*	82*
CCN(CC)c1ccc(/C=C(/C#N)c2nc3ccc(C)cc3[nH]2)c(OC(C)C)c1	1	-446	-459	67*	174*	-12
CN(CC(=O)Nc1ccccc1Cl)C(=O)C1CSC2(C)CCC(=O)N12 (configuration not stated)	1	2	0	.	1	2
N#CC1=C(N)Oc2cc(O)c(Cl)cc2C1c1cccnc1 (configuration not stated)	-8	-57	-5	.	5	-10
O=C(c1ccc(N2CCCC2)c([N+](=O)[O-])c1)N1CCc2ccccc2C1	1	-12	-12	.	-17	-1
N#CC1=C(N)Oc2cc(O)c(Cl)cc2C1c1ccccc1F (configuration not stated)	21	-168	-54	.	33*	-9
CCN(CC)c1ccc(/C=C2\SC(N)=NC2=O)cc1	-5	-275	-45	.	33*	-15
N#C/C(=C\c1sc(N2CCOCC2)nc1-c1ccccc1)C(=O)Nc1cccc2ccccc12	.	.	.	137*	.	.
COc1cc2c3nnc(-c4ccccc4)c-3cn(Cc3ccccc3F)c2cc1OC	.	.	.	-151	.	.
O=C(Nc1ccc(C(=O)N2CCCCC2)cc1)Nc1cccc(Cl)c1	0	-12	-7	.	-3	2
Cc1cc(NC(=O)CN2C(=O)NC(CC(C)C)C2=O)ccc1Br (configuration not stated)	0	-1	-1	.	-2	-5

Source: PubChem
